{"source": "PubChem BioAssay (NCI)", "note": "Compounds without any hit were thinned out: in the full panel of roughly 79,000, 15% have a hit. Values without a mark were called inactive. Active and inactive are the calls of the source. Cut-off read from the data, not from the text of the source: active = growth inhibition above about 70%; inactive = the rest."}
{"test": "NCI Yeast Anticancer Drug Screen. Data for the cln2 rad14 strain (AID 165);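 note: 0% = growth equal to vehicle treated cultures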", "conditions": "S. cerevisiae cln2 rad14 strain, at 5.0 µM (retest, dose inferred, filed as 0.5), active compounds read high", "procedure,_shortened": "(§1)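 Test compounds were added to cln2 rad14 yeast cultures; inhibition of growth was then determined by comparison with vehicle treatment.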"}
{"compound": "CC(C)(C)CC(C)(C)c1ccc(O)cc1", "growth inhibition": "-7%"}
{"compound": "CC[n+]1c(/C=C/c2ccc(N(CCCl)CCCl)cc2)ccc2cc(I)ccc21", "growth inhibition": "99% (active)"}
{"compound": "CCCCCCC1CCC2CCCC(C)N12", "note": "(stereo not drawn)", "growth inhibition": "14%"}
{"compound": "C[N+](C)(C)CC1CCC(C[N+](C)(C)C)C1=O", "note": "(stereo not drawn)", "growth inhibition": "-7%"}
{"compound": "CCC[CH2][Sn]1([CH2]CCC)[O]C(=O)c2cc(C)ccc2[O]1", "growth inhibition": "71% (active)"}
{"compound": "COc1ccc(CC2C(=O)NC(C)C(=O)N(C)C3C(=O)N(C)C(Cc4ccc(O)c(c4)Oc4ccc(cc4)C3O)C(=O)NC(C)C(=O)NC(C)C(=O)N2C)cc1", "note": "(stereo not drawn)", "growth inhibition": "27%"}
{"compound": "CC(=O)Nc1cccc([As+](C)(c2cccc(NC(C)=O)c2)c2cccc(NC(C)=O)c2)c1", "growth inhibition": "18%"}
{"compound": "COC1OC(COC(C)=O)C(OC(C)=O)C(OC(C)=O)[C]1(OC(C)=O)[Hg][O]C(C)=O", "note": "(stereo not drawn)", "growth inhibition": "99% (active)"}
{"compound": "CCOC(=O)C(NC(=O)C(Cc1ccc(N(CCCl)CCCl)cc1)NC(C)=O)C(C)C", "note": "(stereo not drawn)", "growth inhibition": "-1%"}
{"compound": "CN1c2cccc[c]2[Sn]([CH3])([CH3])[c]2ccccc21", "growth inhibition": "77% (active)"}
{"compound": "Cc1ccc(C(=O)OC(C(=O)O)C(OC(=O)c2ccc(C)cc2)C(=O)O)cc1", "note": "(stereo not drawn) (tested in a mixture with another compound)", "growth inhibition": "34%"}
{"compound": "CC(C)(c1ccccc1)c1ccc(O)cc1", "growth inhibition": "-9%"}
{"compound": "CC1(C)N=C(N)N=C(N)N1CCCOc1ccc(NC(=O)c2ccc(S(=O)(=O)F)cc2)cc1", "growth inhibition": "-3%"}
{"compound": "CC1=CC2OC3CC4OC(=O)/C=C/C=C/C(=O)OCCC(C)C(O)C(=O)OCC2(CC1O)C4(C)C31CO1", "note": "(stereo not drawn)", "growth inhibition": "97% (active)"}
{"compound": "C=CCOc1cc2c(ccc1=O)-c1c(cc(OC)c(OC)c1OC)CCC2NC(C)=O", "note": "(stereo not drawn)", "growth inhibition": "-5%"}
{"compound": "c1ccc2c(c1)[As]=c1ccccc1=[As]2", "note": "(stereo not drawn)", "growth inhibition": "36%"}
{"compound": "CCC(C)(c1ccc(O)cc1)c1ccc(O)cc1", "growth inhibition": "21%"}
{"compound": "COc1cc(C2c3cc4c(cc3[C@@H](Nc3ccc(F)cc3)C3COC(=O)[C@H]23)OCO4)cc(OC)c1O", "note": "(stereo partly drawn)", "growth inhibition": "41%"}
{"compound": "CC(C)(C)OC(=O)NC(CSC(c1ccccc1)(c1ccccc1)c1cccs1)C(=O)O", "note": "(stereo not drawn)", "growth inhibition": "23%"}
{"compound": "CCOP(=S)(OCC)OC(c1ccc(Cl)cc1)c1ccc(Cl)cc1", "growth inhibition": "6%"}
{"compound": "COc1ccc(OC)c(C=O)c1", "growth inhibition": "2%"}
{"compound": "CC(=O)Oc1cccc2c1CC(C[Se]c1ccccc1)C(=O)O2", "note": "(stereo not drawn)", "growth inhibition": "3%"}
{"compound": "CCOC(=S)S", "growth inhibition": "12%"}
{"compound": "CC(NCCN(C)C)C1CC2CCCCN2C1", "note": "(stereo not drawn)", "growth inhibition": "-17%"}
{"compound": "Nc1ncc(CCCCc2ccc(NC(=O)Nc3ccc(S(=O)(=O)F)cc3)cc2)c(N)n1", "growth inhibition": "-8%"}
{"compound": "CC#N.FC(F)(F)C#CC(F)(F)F.FC(F)(F)C#CC(F)(F)F.FC(F)(F)C#CC(F)(F)F.[W]", "growth inhibition": "85% (active)"}
{"compound": "[Cl][Hg][CH2]CC1CC=CCC1", "note": "(stereo not drawn)", "growth inhibition": "100% (active)"}
{"compound": "CC(=O)O[C@H]1CC[C@H]2[C@@H]3CCC4=CC(=O)CC[C@@H]4[C@H]3CC[C@]12C", "growth inhibition": "-3%"}
{"compound": "c1ccc(P(CCP(c2ccccc2)c2ccccc2)CCP(c2ccccc2)c2ccccc2)cc1", "growth inhibition": "84% (active)"}
{"compound": "Cc1cc(NCc2ccccc2)c2ccccc2[n+]1CCCCCCCCCC[n+]1c(C)cc(NCc2ccccc2)c2ccccc21", "growth inhibition": "98% (active)"}
{"compound": "CCCCC(CC)CNP(=S)(NCC(CC)CCCC)NCC(CC)CCCC", "note": "(stereo not drawn)", "growth inhibition": "-2%"}
{"compound": "Nc1c(Br)cc(Br)c2c1C(=O)c1ccccc1C2=O", "growth inhibition": "0%"}
{"compound": "O=[N+]([O-])/C=C/c1cc2c(cc1Br)OCO2", "growth inhibition": "26%"}
{"compound": "CC(Br)CN(CC(C)Br)c1ccc2c(c1)Cc1ccccc1-2", "note": "(stereo not drawn)", "growth inhibition": "-16%"}
{"compound": "c1ccc2c[n+](CCCCCCCCCC[n+]3ccc4ccccc4c3)ccc2c1", "growth inhibition": "68%"}
{"compound": "CCC[CH2][Sn]([N]=C=S)([N]=C=S)[N]=C=S.O=P(c1ccccc1)(c1ccccc1)c1ccccc1.O=P(c1ccccc1)(c1ccccc1)c1ccccc1", "growth inhibition": "-2%"}
{"compound": "CN(CCC(N)CC(=O)NC1C=CC(n2ccc(N)nc2=O)OC1C(=O)O)C(=N)N", "note": "(stereo not drawn)", "growth inhibition": "88% (active)"}
{"compound": "O=C1C=CC(=O)N1c1cccc2ccccc12", "note": "(tested in a mixture with another compound)", "growth inhibition": "-1%"}
{"compound": "CN(C)c1ccc(N=Cc2c([O-])ccc3ccccc23)cc1.[C-]#[O+].[C-]#[O+].[Ir]", "growth inhibition": "3%"}
{"test": "NCI Yeast Anticancer Drug Screen. Data for the cln2 rad14 strain (AID 165);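 note: 0% = growth equal to vehicle treated cultures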", "conditions": "S. cerevisiae cln2 rad14 strain, at 50.0 µM (retest, dose inferred, filed as 5.0), active compounds read high", "procedure,_shortened": "as §1"}
{"compound": "CC(C)(C)CC(C)(C)c1ccc(O)cc1", "growth inhibition": "99% (active)"}
{"compound": "CC[n+]1c(/C=C/c2ccc(N(CCCl)CCCl)cc2)ccc2cc(I)ccc21", "growth inhibition": "99% (active)"}
{"compound": "CCCCCCC1CCC2CCCC(C)N12", "note": "(stereo not drawn)", "growth inhibition": "43%"}
{"compound": "C[N+](C)(C)CC1CCC(C[N+](C)(C)C)C1=O", "note": "(stereo not drawn)", "growth inhibition": "5%"}
{"compound": "CCC[CH2][Sn]1([CH2]CCC)[O]C(=O)c2cc(C)ccc2[O]1", "growth inhibition": "97% (active)"}
{"compound": "COc1ccc(CC2C(=O)NC(C)C(=O)N(C)C3C(=O)N(C)C(Cc4ccc(O)c(c4)Oc4ccc(cc4)C3O)C(=O)NC(C)C(=O)NC(C)C(=O)N2C)cc1", "note": "(stereo not drawn)", "growth inhibition": "88% (active)"}
{"compound": "CC(=O)Nc1cccc([As+](C)(c2cccc(NC(C)=O)c2)c2cccc(NC(C)=O)c2)c1", "growth inhibition": "15%"}
{"compound": "COC1OC(COC(C)=O)C(OC(C)=O)C(OC(C)=O)[C]1(OC(C)=O)[Hg][O]C(C)=O", "note": "(stereo not drawn)", "growth inhibition": "98% (active)"}
{"compound": "CCOC(=O)C(NC(=O)C(Cc1ccc(N(CCCl)CCCl)cc1)NC(C)=O)C(C)C", "note": "(stereo not drawn)", "growth inhibition": "-2%"}
{"compound": "CN1c2cccc[c]2[Sn]([CH3])([CH3])[c]2ccccc21", "growth inhibition": "100% (active)"}
{"compound": "Cc1ccc(C(=O)OC(C(=O)O)C(OC(=O)c2ccc(C)cc2)C(=O)O)cc1", "note": "(stereo not drawn) (tested in a mixture with another compound)", "growth inhibition": "77% (active)"}
{"compound": "CC(C)(c1ccccc1)c1ccc(O)cc1", "growth inhibition": "71% (active)"}
{"compound": "CC1(C)N=C(N)N=C(N)N1CCCOc1ccc(NC(=O)c2ccc(S(=O)(=O)F)cc2)cc1", "growth inhibition": "0%"}
{"compound": "CC1=CC2OC3CC4OC(=O)/C=C/C=C/C(=O)OCCC(C)C(O)C(=O)OCC2(CC1O)C4(C)C31CO1", "note": "(stereo not drawn)", "growth inhibition": "98% (active)"}
{"compound": "C=CCOc1cc2c(ccc1=O)-c1c(cc(OC)c(OC)c1OC)CCC2NC(C)=O", "note": "(stereo not drawn)", "growth inhibition": "-11%"}
{"compound": "c1ccc2c(c1)[As]=c1ccccc1=[As]2", "note": "(stereo not drawn)", "growth inhibition": "99% (active)"}
{"compound": "CCC(C)(c1ccc(O)cc1)c1ccc(O)cc1", "growth inhibition": "98% (active)"}
{"compound": "COc1cc(C2c3cc4c(cc3[C@@H](Nc3ccc(F)cc3)C3COC(=O)[C@H]23)OCO4)cc(OC)c1O", "note": "(stereo partly drawn)", "growth inhibition": "99% (active)"}
{"compound": "CC(C)(C)OC(=O)NC(CSC(c1ccccc1)(c1ccccc1)c1cccs1)C(=O)O", "note": "(stereo not drawn)", "growth inhibition": "99% (active)"}
{"compound": "CCOP(=S)(OCC)OC(c1ccc(Cl)cc1)c1ccc(Cl)cc1", "growth inhibition": "-29%"}
{"compound": "COc1ccc(OC)c(C=O)c1", "growth inhibition": "4%"}
{"compound": "CC(=O)Oc1cccc2c1CC(C[Se]c1ccccc1)C(=O)O2", "note": "(stereo not drawn)", "growth inhibition": "23%"}
{"compound": "CCOC(=S)S", "growth inhibition": "66%"}
{"compound": "CC(NCCN(C)C)C1CC2CCCCN2C1", "note": "(stereo not drawn)", "growth inhibition": "-26%"}
{"compound": "Nc1ncc(CCCCc2ccc(NC(=O)Nc3ccc(S(=O)(=O)F)cc3)cc2)c(N)n1", "growth inhibition": "57%"}
{"compound": "CC#N.FC(F)(F)C#CC(F)(F)F.FC(F)(F)C#CC(F)(F)F.FC(F)(F)C#CC(F)(F)F.[W]", "growth inhibition": "99% (active)"}
{"compound": "[Cl][Hg][CH2]CC1CC=CCC1", "note": "(stereo not drawn)", "growth inhibition": "99% (active)"}
{"compound": "CC(=O)O[C@H]1CC[C@H]2[C@@H]3CCC4=CC(=O)CC[C@@H]4[C@H]3CC[C@]12C", "growth inhibition": "39%"}
{"compound": "c1ccc(P(CCP(c2ccccc2)c2ccccc2)CCP(c2ccccc2)c2ccccc2)cc1", "growth inhibition": "84% (active)"}
{"compound": "Cc1cc(NCc2ccccc2)c2ccccc2[n+]1CCCCCCCCCC[n+]1c(C)cc(NCc2ccccc2)c2ccccc21", "growth inhibition": "99% (active)"}
{"compound": "CCCCC(CC)CNP(=S)(NCC(CC)CCCC)NCC(CC)CCCC", "note": "(stereo not drawn)", "growth inhibition": "20%"}
{"compound": "Nc1c(Br)cc(Br)c2c1C(=O)c1ccccc1C2=O", "growth inhibition": "3%"}
{"compound": "O=[N+]([O-])/C=C/c1cc2c(cc1Br)OCO2", "growth inhibition": "62%"}
{"compound": "CC(Br)CN(CC(C)Br)c1ccc2c(c1)Cc1ccccc1-2", "note": "(stereo not drawn)", "growth inhibition": "85% (active)"}
{"compound": "c1ccc2c[n+](CCCCCCCCCC[n+]3ccc4ccccc4c3)ccc2c1", "growth inhibition": "98% (active)"}
{"compound": "CCC[CH2][Sn]([N]=C=S)([N]=C=S)[N]=C=S.O=P(c1ccccc1)(c1ccccc1)c1ccccc1.O=P(c1ccccc1)(c1ccccc1)c1ccccc1", "growth inhibition": "10%"}
{"compound": "CN(CCC(N)CC(=O)NC1C=CC(n2ccc(N)nc2=O)OC1C(=O)O)C(=N)N", "note": "(stereo not drawn)", "growth inhibition": "97% (active)"}
{"compound": "O=C1C=CC(=O)N1c1cccc2ccccc12", "note": "(tested in a mixture with another compound)", "growth inhibition": "3%"}
{"compound": "CN(C)c1ccc(N=Cc2c([O-])ccc3ccccc23)cc1.[C-]#[O+].[C-]#[O+].[Ir]", "growth inhibition": "3%"}
